Assay results taken from PubChem BioAssay (NCI).
This is part of a sample that, as a whole, favours compounds with a hit. Of some 83,000 tested, about 20% had one in any assay.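 Cells were grown in 96-well plates and exposed to the test compound at a single concentration for 48 hours; results are reported as percent growth, with values below 10 considered active.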 Calls of active or inactive are those of the source.

Tests used:
Assay in all cases: NCI-60 one-dose screen, 48 h (100 = growth as untreated, 0 = no growth, -100 = all killed)
Settings in all cases: 10 µM
EKVX NSCLC = test system: EKVX NSCLC
SN12C renal = test system: SN12C renal
UO-31 renal = test system: UO-31 renal
TK-10 renal = test system: TK-10 renal
ACHN renal = test system: ACHN renal
A498 renal = test system: A498 renal
CCRF-CEM leukemia = test system: CCRF-CEM leukemia
MOLT-4 leukemia = test system: MOLT-4 leukemia
SR leukemia = test system: SR leukemia
CAKI-1 renal = test system: CAKI-1 renal

Measured: growth

Cc1cc(N(CCCNc2ccnc3cc(Cl)ccc23)Cc2ccc3c(c2)OCO3)nc(N2CCCCC2)n1
active: EKVX NSCLC 2.19% | UO-31 renal -61.9% | TK-10 renal -35.3% | ACHN renal -37.7% | A498 renal -18.8% | CCRF-CEM leukemia -5.28% | MOLT-4 leukemia -27.1% | SR leukemia -41.7%
inactive: SN12C renal 23.4%

Cc1cc(Cl)nc(N(CCCNc2ccnc3cc(Cl)ccc23)Cc2cccs2)n1
inactive: EKVX NSCLC 36.4% | SN12C renal 33% | TK-10 renal 28.4% | ACHN renal 25.8% | A498 renal 19.6%
active: UO-31 renal 5.57% | CCRF-CEM leukemia 2.62% | MOLT-4 leukemia -17.6% | SR leukemia -21.3%

CCCCC/C=C/C(=O)CCc1ccc(O)c(OC)c1
inactive: EKVX NSCLC 91.2% | SN12C renal 81.3% | UO-31 renal 37% | TK-10 renal 110% | ACHN renal 103% | CCRF-CEM leukemia 27.6% | MOLT-4 leukemia 96.7% | SR leukemia 53.4%

COc1ccc(OC)c(/C=C/c2nnc(Nc3ccc(Cl)cc3)o2)c1
inactive: EKVX NSCLC 68.1% | SN12C renal 44.9% | TK-10 renal 39.1% | ACHN renal 32.6% | CCRF-CEM leukemia 90.1% | MOLT-4 leukemia 89.7% | SR leukemia 78.9%
active: UO-31 renal 4.98%

CCOC(=O)C(NC(=O)C(Cl)Cl)C(O)c1ccccc1 (stereo unspecified)
inactive: EKVX NSCLC 109% | SN12C renal 98.8% | UO-31 renal 97.6% | TK-10 renal 104% | ACHN renal 107% | A498 renal 99.2% | CCRF-CEM leukemia 150% | MOLT-4 leukemia 98.3% | SR leukemia 107%

COc1cc(CNCCCCCCN2C(=O)c3cccc4cccc(c34)C2=O)ccc1O
inactive: EKVX NSCLC 89.3% | SN12C renal 70.5% | UO-31 renal 23.8% | TK-10 renal 85.4% | ACHN renal 63.7% | CCRF-CEM leukemia 45.4% | MOLT-4 leukemia 49.2%
active: SR leukemia 0.634%

O=C1N=NC2=C1c1c3ccccc3c(O)n1CC2
inactive: EKVX NSCLC 96.1% | SN12C renal 105% | UO-31 renal 90% | TK-10 renal 104% | ACHN renal 99.9% | A498 renal 94.9% | CCRF-CEM leukemia 97.1% | MOLT-4 leukemia 104% | SR leukemia 103%

CCOCCOCCOCCOCCOCCOCCOCCOCCOCCO (tested in a mixture with another compound)
inactive: EKVX NSCLC 12.7% | SN12C renal 10.5% | UO-31 renal 19.1% | CAKI-1 renal 13.1% | A498 renal 32.8%
active: TK-10 renal 0.0792% | CCRF-CEM leukemia -39.9% | MOLT-4 leukemia -49.5% | SR leukemia -52.4%

Nc1nc(N)c2c(ccc3nccc32)[nH]1
inactive: EKVX NSCLC 51.6% | SN12C renal 94% | UO-31 renal 39.3% | TK-10 renal 92.1% | ACHN renal 42.7% | A498 renal 79.4% | CCRF-CEM leukemia 27.9% | MOLT-4 leukemia 33.9% | SR leukemia 28.5%

CCOC(=O)c1ccc(NC(=O)Nc2ncc(Cl)cc2Cl)cc1
inactive: EKVX NSCLC 111% | SN12C renal 86.8% | UO-31 renal 96.4% | TK-10 renal 108% | ACHN renal 107% | A498 renal 91.9% | CCRF-CEM leukemia 81.7% | MOLT-4 leukemia 93.2% | SR leukemia 95.9%

COC(=O)C1(C)Cc2cc(OC(C)=O)c(OC(C)=O)cc2N1 (stereo unspecified)
active: SR leukemia 1.05%
inactive: EKVX NSCLC 92.2% | SN12C renal 88.8% | UO-31 renal 32.3% | TK-10 renal 87.9% | ACHN renal 27.3% | A498 renal 92.8% | CCRF-CEM leukemia 24.1% | MOLT-4 leukemia 56.6%

Cc1nc2ccccc2c(N)c1-c1cc(C)c2c(C)nc3ccccc3c2n1
active: UO-31 renal -95.7% | ACHN renal -92.4% | A498 renal -12.9% | CCRF-CEM leukemia -42.1% | MOLT-4 leukemia -50.8% | SR leukemia -39.5%
inactive: EKVX NSCLC 68.4% | SN12C renal 57.9% | TK-10 renal 14.3%

COc1ccc(-c2cc(-c3cccc(NS(C)(=O)=O)c3)nc(N)c2C#N)cc1
inactive: EKVX NSCLC 22% | SN12C renal 43.3% | UO-31 renal 31.9% | TK-10 renal 67.5% | ACHN renal 36.4% | CCRF-CEM leukemia 19% | MOLT-4 leukemia 19.7% | SR leukemia 16.1%

Cc1ccc(NC(=O)Nc2cccnc2)cc1NC(=O)Nc1cccnc1
inactive: EKVX NSCLC 82.4% | SN12C renal 92% | UO-31 renal 85.3% | TK-10 renal 92.1% | ACHN renal 83.8% | A498 renal 90.7% | CCRF-CEM leukemia 58.2% | MOLT-4 leukemia 66.8% | SR leukemia 31.3%

CN(C)c1ccc(-c2cc(-c3cccc(NS(C)(=O)=O)c3)nc(N)c2C#N)cc1
inactive: EKVX NSCLC 17.3% | SN12C renal 37.9% | UO-31 renal 11.2% | TK-10 renal 42.1% | ACHN renal 26.1% | CCRF-CEM leukemia 15.9% | MOLT-4 leukemia 24.3%
active: SR leukemia 9.27%

O=C(Nc1nc2ccccc2s1)Nc1ccc([N+](=O)[O-])cc1Cl
inactive: EKVX NSCLC 90.4% | SN12C renal 78.8% | UO-31 renal 26.8% | TK-10 renal 57% | ACHN renal 88% | A498 renal 106% | CCRF-CEM leukemia 57.7% | MOLT-4 leukemia 91.1% | SR leukemia 48.3%

CC(C)=CCc1cc(O)cc2c1OC(C=C(C)C)C1=C2C(=O)C2=C(NCCS2(=O)=O)C1=O (stereo unspecified)
active: EKVX NSCLC -1.26% | SN12C renal -59% | CCRF-CEM leukemia 1.9% | MOLT-4 leukemia -34.5% | SR leukemia 1.49%
inactive: UO-31 renal 67.3% | TK-10 renal 106% | ACHN renal 26.2% | A498 renal 50.2%

CC(=O)[C@H]1CC[C@H]2[C@@H]3CCC4=CC(=O)C=C[C@]4(C)[C@H]3CC[C@]12C
inactive: EKVX NSCLC 60.1% | SN12C renal 95.9% | UO-31 renal 88.5% | TK-10 renal 106% | CAKI-1 renal 87.8% | A498 renal 60.4% | CCRF-CEM leukemia 87.2% | MOLT-4 leukemia 87.1% | SR leukemia 84.4%

O=C(Nc1cccc(Cl)c1)Nc1nccs1
inactive: EKVX NSCLC 98.1% | SN12C renal 87.7% | UO-31 renal 89.9% | TK-10 renal 109% | ACHN renal 98.5% | A498 renal 99.2% | CCRF-CEM leukemia 83.2% | MOLT-4 leukemia 101% | SR leukemia 78.5%

COc1ccc(NC2=NC(C)(CO)CS2)cc1 (stereo unspecified)
inactive: EKVX NSCLC 106% | SN12C renal 91.1% | UO-31 renal 77.7% | TK-10 renal 110% | ACHN renal 96.7% | A498 renal 94.2% | CCRF-CEM leukemia 89.6% | MOLT-4 leukemia 96.7% | SR leukemia 126%

S=c1[nH]ccn1-c1c(Cl)cccc1Cl
inactive: EKVX NSCLC 103% | SN12C renal 92.6% | UO-31 renal 91% | TK-10 renal 112% | ACHN renal 101% | A498 renal 116% | CCRF-CEM leukemia 76.7% | MOLT-4 leukemia 106% | SR leukemia 104%

CCN1Cc2c(/C=C/c3ccccc3)nc3ccc(OC)cc3c2N(c2cccc(Cl)c2)C1
inactive: EKVX NSCLC 66.9% | SN12C renal 60.6% | UO-31 renal 63.8% | TK-10 renal 101% | ACHN renal 98% | A498 renal 85.5% | CCRF-CEM leukemia 58.6% | MOLT-4 leukemia 55.4% | SR leukemia 11.7%

CC(=O)OCc1cc(-c2nc3ccccc3[nH]c2=O)nn1-c1ccc(Cl)cc1
inactive: EKVX NSCLC 104% | SN12C renal 105% | UO-31 renal 98.2% | TK-10 renal 119% | ACHN renal 102% | A498 renal 100% | CCRF-CEM leukemia 97.9% | MOLT-4 leukemia 87.6% | SR leukemia 105%

CC12O[C@H](C[C@@H](OC(=O)c3ccccc3)[C@H]1O)n1c3ccccc3c3c4c(c5c6ccccc6n2c5c31)C(=O)NC4=O
active: UO-31 renal -13.9% | TK-10 renal 7.3% | A498 renal -25.6%
inactive: EKVX NSCLC 36.4% | SN12C renal 33% | ACHN renal 39.4% | CCRF-CEM leukemia 64% | MOLT-4 leukemia 64.3% | SR leukemia 50.3%

O=[N+]([O-])c1cccc(N=Cc2ccc3c(c2)OCO3)c1
inactive: EKVX NSCLC 104% | SN12C renal 101% | UO-31 renal 76.7% | ACHN renal 122% | CAKI-1 renal 98.3% | A498 renal 118% | CCRF-CEM leukemia 97% | MOLT-4 leukemia 89.7% | SR leukemia 102%

CCN(CC)CCSCCCNc1c2ccc(Cl)cc2nc2ccc(OC)cc12
active: EKVX NSCLC -20.2% | SN12C renal -32% | TK-10 renal -4.3% | ACHN renal -78.3% | CAKI-1 renal -22.8% | A498 renal -77.7% | CCRF-CEM leukemia -20.4% | MOLT-4 leukemia -19.9% | SR leukemia -19.8%

O=C(Nc1ccncc1)C(=O)c1cn(S(=O)(=O)c2cccc(Cl)c2)c2ccccc12
inactive: EKVX NSCLC 52.3% | SN12C renal 75.5% | UO-31 renal 57.7% | ACHN renal 82.8% | CAKI-1 renal 63.8% | A498 renal 69.4% | CCRF-CEM leukemia 72.4% | MOLT-4 leukemia 53.1% | SR leukemia 12%

CC(C)=NNc1ncnc2c1ncn2C1OC(CO)C(O)C1O (stereo unspecified)
active: CAKI-1 renal -19%
inactive: EKVX NSCLC 43.7% | SN12C renal 20.5% | TK-10 renal 57.5% | ACHN renal 12.3% | CCRF-CEM leukemia 35.9% | MOLT-4 leukemia 56.4% | SR leukemia 14.4%

COc1cc(NC(=O)CSc2nc3ccccc3c(=O)n2CCc2ccccc2)cc(OC)c1OC
active: TK-10 renal -2.38% | ACHN renal -41.6% | A498 renal -21.8%
inactive: EKVX NSCLC 65.3% | SN12C renal 25.9% | CAKI-1 renal 45.4%

CC(=O)/C(=C/c1ccccc1)C(=O)CC(C)C
active: CCRF-CEM leukemia 9% | SR leukemia 1.48%
inactive: EKVX NSCLC 99.6% | SN12C renal 108% | UO-31 renal 83.1% | ACHN renal 84.7% | CAKI-1 renal 100% | A498 renal 96.1% | MOLT-4 leukemia 34.1%
